In PubChem BioAssay (NCI):
Compounds without any hit were thinned out: in the full panel of roughly 83,000, 20% have a hit.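 Cells were grown in 96-well plates and exposed to the test compound at a single concentration for 48 hours; results are reported as percent growth, with values below 10 considered active.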 Unmarked numbers belong to inactive results. Activity calls are given as the source filed them.

Experiments:
Assay in all cases: NCI-60 one-dose screen, 48 h (100 = growth as untreated, 0 = no growth, -100 = all killed)
Conditions in all cases: 10 µM unless noted
[1] = system: DU-145 prostate
[2] = system: K-562 leukemia
[3] = system: MALME-3M melanoma
[4] = system: MDA-MB-231 breast
[5] = system: RXF 393 renal
[6] = system: SF-268 CNS
[7] = system: SF-295 CNS
[8] = system: SF-539 CNS
[9] = system: UACC-257 melanoma
[10] = system: M14 melanoma
[11] = system: HCT-15 colon
[12] = system: HT29 colon
[13] = system: SNB-75 CNS
[14] = system: SNB-19 CNS
[15] = system: U251 CNS
[16] = system: PC-3 prostate
[17] = system: SK-MEL-5 melanoma
[18] = system: UACC-62 melanoma
[19] = system: LOX IMVI melanoma
[20] = system: SK-MEL-28 melanoma

| SMILES | growth [1] | growth [2] | growth [3] | growth [4] | growth [5] | growth [6] | growth [7] | growth [8] | growth [9] | growth [10] | growth [11] | growth [12] | growth [13] | growth [14] | growth [15] | growth [16] | growth [17] | growth [18] | growth [19] | growth [20] |
| --- | --- | --- | --- | --- | --- | --- | --- | --- | --- | --- | --- | --- | --- | --- | --- | --- | --- | --- | --- | --- |
| O=C(O)c1cccc(S(=O)(=O)c2ccccc2)c1 | 107% | 107% | 87.7% | 123% | 101% | 103% | 95% | 98.5% | 105% | 95.9% | 99.4% | 104% | 84.2% | 110% | 108% | 100% | 97% | 101% | 99% | 98.9% |
| O=c1c2ccccc2sc2c(N3CCCC3)nc3ccccc3c12 | 99% | 86.5% | 136% | 90.5% | 103% | 98.9% | 115% | 102% | 106% | 114% | 94% | 92.3% | 86.6% | 95.9% | 98.5% | 83.4% | 92.6% | 79% | 85.9% | 120% |
| S=c1n(CNc2ccc(Cl)nn2)nc(-c2cc(Cl)cc(Cl)c2Cl)n1/N=C/c1ccc(Cl)cc1 | 109% | 71.7% | 89.3% | 92.9% | 149% | 107% | 70% | 101% | 106% | 55.8% | 117% | 118% | 98.5% | 102% | 86.9% | 82.6% | 90.9% | 90.4% | 94.5% | 105% |
| O=C1OC(N(Cc2ccc(Cl)cc2)c2ccccc2)c2ccccc21 (stereo not given) | 109% | 87% | 104% | 84.8% | 125% | 105% | 104% | 99.7% | 105% | 104% | 104% | 87.4% | 115% | 96.7% | 100% | 98.2% | 101% | 93.9% | 98.9% | 111% |
| c1nc(SC2=NCCN2)c2[nH]cnc2n1 | 37.3% | 14.3% | 47.3% | 37.7% | 59.7% | 46.5% | 29.1% | 24.3% | 66.8% | 14.7% | 57.8% | 35.3% | 52.7% | 103% | 79.4% | 57.5% | 79.1% | 19.1% | 6.53% (active) | 95.4% |
| COc1cc(-c2nc(SCC(=O)Nc3ccc(C(C)=O)cc3)[nH]c(=O)c2C#N)cc(OC)c1OC | 14.1% | 0.453% (active) | 69.5% | 19.7% | 24.6% | 26.9% | 3.4% (active) | -22.9% (active) | 53.7% | 5.17% (active) | 40.2% | 6.82% (active) | 38.3% | 58.2% | 16% | 18% | 15.2% | 36% | 18.5% | 57.8% |
| Nc1ncc(-c2ccc3ncnc(Nc4ccc(F)c(Cl)c4)c3c2)cn1 | 43.3% | 55.5% | 36.3% | 54.4% | 32.9% | 54.9% | 16.2% | 55.4% | 101% | 87.5% | 45.9% | 32.8% | -12.6% (active) | 90.5% | -14.8% (active) | 64.5% | 95.8% | 103% | 35.6% | 102% |
| CCc1c(C)c2cc(-n3c(-c4ccc(OC)cc4)csc3=N)c(O)c(C)c2oc1=O | 17.7% | 5.33% (active) | 15.3% | 13.4% | 27.8% | 16.5% | 20.8% | -0.811% (active) | 60.8% | 9.77% (active) | 9.38% (active) | 5.28% (active) | -2.92% (active) | 21.7% | 10.8% | 12.9% | 4.4% (active) | 2% (active) | 5.9% (active) | 28.6% |
| CCC1S/C(=N\N=C(/C)c2cc3ccccc3o2)N(c2ccccc2)C1=O (stereo not given) | 161% | 79.8% | 105% | 85.4% | 98.7% | 202% | 128% | 135% | 118% | 101% | 107% | 98% | 102% | 100% | 96.7% | 81.7% | 83.9% | 79.5% | 93.7% | 114% |
| COc1ccc(/C=C/C(=O)/C=C(/C=C/c2ccc(OC)c(OC)c2OC)OB(F)F)c(OC)c1OC | 42.9% | 9.46% (active) | 16.4% | 7.37% (active) | 6.5% (active) | 31.9% | 56.4% | 32.9% | 37% | 19.1% | 9.58% (active) | 13.9% | 94.5% | 57.1% | 4.99% (active) | 29.1% | 36.8% | 35.4% | -5.79% (active) | 41% |
| O=C(Nc1ccc(-n2ccc3c(NC(=O)c4ccccc4)ncnc32)cc1)Nc1ccc(Cl)c(C(F)(F)F)c1 | -22.7% (active) | 0.237% (active) | 15% | 12% | -56.9% (active) | -15% (active) | -37.6% (active) | 13.5% | 7.73% (active) | 3.01% (active) | -53.2% (active) | -85.8% (active) | 53.5% | 9.33% (active) | -79.6% (active) | -38.8% (active) | 8.12% (active) | 29.7% | 2.99% (active) | 34.6% |
| O=C(Nc1cccc([N+](=O)[O-])c1)c1ccc2ccccc2c1O | 79.3% | 45.6% | 20.5% | 82.2% | 37.5% | 71.7% | 57.1% | 55.2% | 14.5% | 49.8% | 66% | 93.9% | 97.4% | 67.6% | 49.4% | 51.9% | 19.5% | 20.4% | 63.3% | 93.2% |
| Cl[C@@H]1CCO[C@H](c2cc3ccccc3c3ccccc23)C1 | 102% | 95.5% | 106% | 90.2% | 98.8% | 97.9% | 96.4% | 95% | 93.4% | 95.3% | 96.9% | 98.8% | 103% | 91.7% | 90.6% | 92.8% | 93% | 85.2% | 97.6% | 104% |
| COc1ccc2c(c1)nnc1c3cccnc3[nH]c21 | -18.3% (active) | -41.1% (active) | 11.4% | 0.316% (active) | -67.2% (active) | -24.8% (active) | 39.8% | -48.7% (active) | 33.5% | 4.79% (active) | 12.2% | -27.1% (active) | -14.2% (active) | 11.5% | -4.49% (active) | 29.3% | 46.2% | -0.424% (active) | -30.8% (active) | 31.9% |
| C=C1C(=O)O[C@H]2[C@H]1CC/C(C(=O)Nc1ccc(OC)c(C(N)=O)c1O)=C\CC[C@@]1(C)O[C@@H]21 | 36.3% | 22.9% | 21% | 58.4% | 3.02% (active) | 86.3% | 94.9% | 60.5% | 51.1% | 55.8% | 45.8% | 36% | 88.5% | 90.4% | 82.2% | 95.3% | 86.7% | 67.5% | 77.1% | 52.9% |
